High-throughput results (PubChem BioAssay)
DAX1 inh-1 – DAX1 (NR0B1) inhibitors, primary screen, cell-based, HEK293, Gal4-DAX1, luciferase luminescence; Nuclear receptor subfamily 0 group B member 1 (Homo sapiens), P51843; HEK293 Gal4-DAX1 luciferase reporter; inhibition, % at 6.75 µM; 340,000 compounds, 0.99% hits;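 active = inhibition above the mean over all tested compounds plus 3 SD, cut at about 4.2% in these data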;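 also: 0% = DAX1-transfected cells with DMSO and 100% = empty-vector control cells with DMSO; inhibition shows as a rise in luminescence from relieved DAX1 repression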
Target sequence (P51843 207-470 limits assumed): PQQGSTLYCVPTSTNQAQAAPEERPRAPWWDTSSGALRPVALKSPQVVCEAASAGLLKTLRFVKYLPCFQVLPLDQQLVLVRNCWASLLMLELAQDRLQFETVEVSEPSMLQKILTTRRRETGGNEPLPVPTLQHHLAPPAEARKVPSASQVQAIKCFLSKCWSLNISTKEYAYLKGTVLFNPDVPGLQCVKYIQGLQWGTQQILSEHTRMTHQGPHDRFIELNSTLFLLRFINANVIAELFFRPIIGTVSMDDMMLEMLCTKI
hcDAF-12 act – H. contortus DAF-12 nuclear receptor activators, primary screen, cell-based, luminescence, HEK293, lit1-tk-luc reporter. 370,000 compounds, 1.4% hits. AID 652067, 2013. HEK293 hcDAF-12 lit1-tk-luc reporter; 0% DMSO, 100% Δ7-dafachronic acid. activation, % at 6.8 µM;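 active = activation above the mean of all tested compounds plus 3 SD, cut at about 5.5% in these data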;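 also: 100% = response to 3 µM Δ7-dafachronic acid high control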
FXN GAA850 act – FXN promoter activators, primary screen, cell-based, luciferase luminescence, HEK293 lucGAA850 | HEK293 lucGAA850 FXN promoter luciferase reporter, 24 h; percent of 10 µM SAHA response | activation, % at 6 µM | 360,000 compounds, 0.56% hits;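 active = activation above the average of all compounds screened plus 3 SD, cutoff fixed separately per campaign, cut at about 7.5% in these data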;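 also: 0% = DMSO wells and 100% = 10 µM SAHA wells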
ssDAF-12 act – S. stercoralis DAF-12 nuclear receptor activators, primary screen, cell-based, luminescence, HEK293, GRIP1 co-expression, lit1-tk-luc. 370,000 compounds, 1% hits. HEK293 ssDAF-12/GRIP1 lit1-tk-luc reporter; % of 3 µM dafachronic acid response. activation, % at 6.8 µM. AID 652126, 2013. Nuclear hormone receptor DAF-12 (Strongyloides stercoralis);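 active = activation above the mean over all tested compounds plus 3 SD, cut at about 0.9% in these data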;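 also: 0% = DMSO-only wells and 100% = 3 µM delta7-dafachronic acid wells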
hgDAF-12 ag – H. glycines DAF-12 receptor agonists, primary screen, cell-based, luminescence, HEK293, GAL4 fusion, UAS-luciferase; Nuclear hormone receptor DAF-12 (Heterodera glycines), GAL4 fusion; HEK293 GAL4-hgDAF12 UAS-luciferase reporter, agonist luminescence; normalized to butyrate control; activation, % at 6.8 µM; 370,000 compounds, 1.8% hits;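 active = activation above a cutoff set at the mean of all screened compounds plus 3 SD, cut at about 10% in these data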;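 also: 0% = DMSO wells and 100% = sodium butyrate wells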
DAX1 inh-2 – DAX1 (NR0B1) inhibitors on StAR promoter, primary screen, cell-based, luminescence, SF-1 (NR5A1), full-length DAX-1; HEK293T StAR-luciferase reporter, SF-1/DAX-1 repression relief; 370,000 compounds, 1.1% hits; inhibition, % at 6.8 µM; AID 652010, 2013;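 active = inhibition above the mean over all tested compounds plus 3 SD, cut at about 3.6% in these data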;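 also: 0% = DAX-1 cells with DMSO and 100% = cells lacking DAX-1 with DMSO; higher inhibition means more luminescence from relief of DAX-1 repression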
Starred values were filed as active, the others as inactive. A selection: hits, their analogues and other compounds. The true share with any hit is near 4.5%.

Results for CC(C)c1ccc(N2C(=O)CC(NNC(=O)c3cccnc3)C2=O)cc1 (stereo not drawn) ?
DAX1 inh-1: 5.6*; hcDAF-12 act: 0; FXN GAA850 act: 1; ssDAF-12 act: -1; hgDAF-12 ag: 1; DAX1 inh-2: 0

What do the screens show for `Cc1ccc(S(=O)(=O)Nc2cccc(-c3ccc(N4CCCCCC4)nn3)c2)c(C)c1`?
DAX1 inh-1: 1; hcDAF-12 act: 2; FXN GAA850 act: 5; ssDAF-12 act: -1; hgDAF-12 ag: 10; DAX1 inh-2: 4.1*

Results for Cc1ccnc2nc(C(=O)Nc3nc4ccccc4s3)nn12 ?
DAX1 inh-1: 2; hcDAF-12 act: 6.3*; FXN GAA850 act: 2; ssDAF-12 act: 1.0*; hgDAF-12 ag: 13*; DAX1 inh-2: 4.3*

What do the screens show for `Clc1ccccc1N1CCN(Cc2c[nH]c3ccccc23)CC1`?
DAX1 inh-1: -1; hcDAF-12 act: 3; FXN GAA850 act: -2; ssDAF-12 act: 0; hgDAF-12 ag: 1; DAX1 inh-2: 0

What do the screens show for `Cc1n[nH]c(C)c1CCC(=O)N/N=C/c1c(C)[nH]c2ccccc12`?
DAX1 inh-1: 6.2*; hcDAF-12 act: 4; FXN GAA850 act: 1; ssDAF-12 act: -1; hgDAF-12 ag: 1; DAX1 inh-2: 0

How did Cc1ccccc1NC(=O)NC(N)=O do in these assays?
DAX1 inh-1: 1; hcDAF-12 act: 2; FXN GAA850 act: 0; ssDAF-12 act: -1; hgDAF-12 ag: 3; DAX1 inh-2: 0

Results for O=C(NCC1CCCO1)c1nn2c(C(F)(F)F)cc(-c3cccs3)nc2c1Cl (stereo not drawn) ?
DAX1 inh-1: -1; hcDAF-12 act: 0; FXN GAA850 act: 3; ssDAF-12 act: 0.9*; hgDAF-12 ag: -2; DAX1 inh-2: 0

What do the screens show for `N=c1oc2ccccc2cc1C(=O)Nc1ccccc1`?
DAX1 inh-1: 4; hcDAF-12 act: 5.9*; FXN GAA850 act: 2; ssDAF-12 act: 0; hgDAF-12 ag: 13*; DAX1 inh-2: 2

Results for CCCCC(C(=O)O)C(C)CC(=O)Nc1nncs1 (stereo not drawn) ?
DAX1 inh-1: 4.7*; hcDAF-12 act: 1; FXN GAA850 act: 1; ssDAF-12 act: -1; hgDAF-12 ag: 5; DAX1 inh-2: 0

How did Cc1ccc(NCc2nnc(SCC(N)=O)n2CC2CCCO2)c(C)c1 (stereo not drawn) do in these assays?
DAX1 inh-1: 5.5*; hcDAF-12 act: -1; FXN GAA850 act: 0; ssDAF-12 act: -1; hgDAF-12 ag: 2; DAX1 inh-2: 0

Results for CCN(CC)C(=O)CSc1ncnc2c(-c3cccs3)nsc12 ?
DAX1 inh-1: 1; hcDAF-12 act: 2; FXN GAA850 act: 5; ssDAF-12 act: 0.9*; hgDAF-12 ag: 2; DAX1 inh-2: 1

What do the screens show for `NS(=O)(=O)c1ccc(NC(=S)NC(=O)C2CCCC2)cc1`?
DAX1 inh-1: 1; hcDAF-12 act: 5.8*; FXN GAA850 act: 1; ssDAF-12 act: -1; hgDAF-12 ag: -2; DAX1 inh-2: 0

Results for O=C(O)c1ccccc1N/N=C\c1ccnc2ccccc12 ?
DAX1 inh-1: 0; hcDAF-12 act: 6.4*; FXN GAA850 act: -2; ssDAF-12 act: 1; hgDAF-12 ag: 12*; DAX1 inh-2: 4

What do the screens show for `CC(=O)N1CCN(c2ccccc2NC(=O)COc2ccc(Br)cc2)CC1`?
DAX1 inh-1: 0; hcDAF-12 act: -2; FXN GAA850 act: -1; ssDAF-12 act: -2; hgDAF-12 ag: 0; DAX1 inh-2: -1

Results for CC(=O)c1c(C)nc(-c2ccccc2)nc1N ?
DAX1 inh-1: 1; hcDAF-12 act: 1; FXN GAA850 act: 2; ssDAF-12 act: -1; hgDAF-12 ag: 8; DAX1 inh-2: 0

How did COc1ccccc1CNC(=O)CSc1ccccc1 do in these assays?
DAX1 inh-1: 1; hcDAF-12 act: 2; FXN GAA850 act: 3; ssDAF-12 act: -1; hgDAF-12 ag: 11*; DAX1 inh-2: 3

What do the screens show for `O=S(=O)(c1ccc(Cl)nc1)N1CCN(Cc2ccc3c(c2)OCO3)CC1`?
DAX1 inh-1: 2; hcDAF-12 act: -2; FXN GAA850 act: -3; ssDAF-12 act: -1; hgDAF-12 ag: 11*; DAX1 inh-2: 0

Results for CN1C(=O)c2ccc(C(=O)NC3CCCCC3)cc2C1=O ?
DAX1 inh-1: 2; hcDAF-12 act: 0; FXN GAA850 act: 1; ssDAF-12 act: 1.0*; hgDAF-12 ag: 2; DAX1 inh-2: -1

Results for O=C1Nc2ccccc2N=C(c2ccc3c(c2)OCO3)C1N(C(=O)c1ccnc2ccccc12)c1ccccc1 (stereo not drawn) ?
hcDAF-12 act: 2; ssDAF-12 act: 0; hgDAF-12 ag: 5; DAX1 inh-2: -1

What do the screens show for `CC(C)(C)OC[C@H](NC(=O)c1[nH]cnc1C(=O)Nc1ccccc1F)C(=O)OC(C)(C)C`?
DAX1 inh-1: 0; hcDAF-12 act: 0; FXN GAA850 act: 0; ssDAF-12 act: -1; hgDAF-12 ag: 3; DAX1 inh-2: 1

How did O=C(COC(=O)c1cncc(Br)c1)Nc1ccc(N2CCCCC2)cc1 do in these assays?
DAX1 inh-1: 1; hcDAF-12 act: 4; FXN GAA850 act: 2; ssDAF-12 act: 1.8*; hgDAF-12 ag: 1; DAX1 inh-2: -1

How did COc1cccc(NC(=O)Nc2c(-c3ccc(C(F)(F)F)cc3)nc3ncccn23)c1 do in these assays?
hcDAF-12 act: -1; ssDAF-12 act: -1; hgDAF-12 ag: 6; DAX1 inh-2: 1

What do the screens show for `CC1(C)C(=O)NCCN1C(=O)CC1C(=O)NCCN1CC(c1ccccc1)c1ccccc1` (stereo not drawn)?
DAX1 inh-1: 2; hcDAF-12 act: 0; FXN GAA850 act: 1; ssDAF-12 act: -1; hgDAF-12 ag: 3; DAX1 inh-2: 0

How did Cc1nn(-c2ccccc2)c(Cl)c1/C=N/NC(=O)c1cccc(S(=O)(=O)N2CCCC2)c1 do in these assays?
DAX1 inh-1: -1; hcDAF-12 act: 2; FXN GAA850 act: 1; ssDAF-12 act: -1; hgDAF-12 ag: 1; DAX1 inh-2: 1

How did CN(CCOC(=O)c1cc2ccccc2o1)C1CN(Cc2cn(Cc3cccc(F)c3)nn2)S(=O)(=O)C1 (stereo not drawn) do in these assays?
hcDAF-12 act: -1; ssDAF-12 act: -1; hgDAF-12 ag: -1; DAX1 inh-2: -1

Results for CCCc1cc(=O)n2[nH]c(-c3ccc(Cl)cc3)cc2n1 ?
DAX1 inh-1: 2; hcDAF-12 act: 3; FXN GAA850 act: 6; ssDAF-12 act: 1; hgDAF-12 ag: 10; DAX1 inh-2: 1
